HCV inhibitor: qHTS Assay for Inhibitors of Hepatitis C Virus (HCV); Huh7.5.1 HCVcc-Cre infection, luciferase reporter, 44 h; Potency, µM (highest dose often 41.8 µM), inactives show top-dose activity change, negative = inhibition, hits mostly inhibitors; 340,000 tested, 3.4% active; active = well fitted inhibition curve with a large enough effect; inconclusive = small, poorly fitted or top-dose-only effect, or another doubt; inactive = no such curve, though single readings can be large or run the other way; also: potency is read from the fitted curve at half-maximal effect
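Infectious HCV cell culture screen: compound-treated cells (1,000/well, pre-plated 4 h) are infected with HCVcc-Cre at roughly 0.5 moi and grown 44 h. Infection is quantified by luciferase signal after 15 min substrate incubation at room temperature.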
HCMV antiviral: qHTS Assay for inhibitors of the human cytomegalovirus (HCMV). HFF cells, HCMV-luciferase reporter, 72 h; stronger effect = lower value. activity change, negative = inhibition, % at 57.5 µM. 410,000 tested, 4.5% active. AID 1259415, 2018; in the data active = activity change below about -60%; inconclusive = no clear call, values can overlap the other calls; inactive = above about -39%
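Screen run at 2 compound doses on HFFs infected with reporter HCMV, MOI 1 PFU/cell. Luciferase activity from cell lysates at 72 h post infection gave inhibition relative to buffer-only and Salinomycin wells.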
FMDV inh: High Throughput Screening for Foot and Mouth Disease Virus Antivirals; FMDV antiviral cell-based qHTS; Potency, µM (highest dose often 57.9 µM), without a hit: top-dose activity change, negative = inhibition, usual class: inhibitors; 410,000 tested, 1.2% active; AID 1159524, 2015; calls by dose curve; tested in HEK293T cells; also: read-out not given here; potency is read from the fitted curve at half-maximal effect; nearly all actives have a fitted effect of over 45% in size
Vaccinia Venus: qHTS for Stage-Specific Inhibitors of Vaccinia Orthopoxvirus: Venus Reporter Primary qHTS; 330,000 tested, 0.46% active; Potency, µM (doses to about 36.5 µM), without a hit: at the highest dose activity change, negative = inhibition, actives largely listed as inhibitors; Vaccinia virus Venus reporter expression, fluorescence; AID 720580, 2013; calls by dose curve; tested in A549 cells; also: potency is read from the fitted curve at half-maximal effect; nearly all actives have a fitted effect of over 30% in size
VACV mCherry inh: qHTS for Stage-Specific Inhibitors of Vaccinia Orthopoxvirus: mCherry Reporter Primary qHTS; Vaccinia virus mCherry reporter infection, fluorescence; Potency, µM (doses to about 36.5 µM), for inactives: at the highest dose activity change, negative = inhibition, hits mostly inhibitors; 310,000 tested, 0.63% active; AID 720579, 2013; calls by dose curve; tested in A549 cells; also: potency is read from the fitted curve at half-maximal effect; nearly all actives have a fitted effect of over 35% in size
* hit, by the source's call; i = inactive; ? = inconclusive; . = no result shown; [ ] = another dose, or the depositor's remark. A selection: hits, their analogues and other compounds. The true share with any hit is near 7.3%. % is scaled to controls: 0 for no effect and ±100 for the full control effect.

SMILES	HCV inhibitor	HCMV antiviral	FMDV inh	Vaccinia Venus	VACV mCherry inh
Cc1ccc2nc(-c3ccccc3C)c(CN(CC3CCCO3)C(=O)c3cccs3)cc2c1 (configuration not stated)	.	.	-5.1%	-9.3%	-3.4%
CCC(C)NC(=O)c1ccc(Cn2c(=O)c3cccn3c3cccnc32)cc1 (configuration not stated)	.	2.6	-3.3%	-9.1%	-10.1%
Cc1nn(-c2ccc(NC(=O)c3ccncc3)cc2)c(C)c1Cl	3.16µM*	-90.7*	17.8µM*	-14.0%	-11.8%
COc1ccc(C2CC(=O)c3cnc(N4CCN(Cc5ccccc5)CC4)nc3C2)cc1 (configuration not stated)	?	-13.6	22.4µM*	-22.1%	-26.1%
CCOC(=O)C(=CNc1ccc2c(c1)c1ccccc1n2CC)C(=O)OCC	10µM*	6.1	-14.7%	.	.
COc1cc(C(CCN2CCCC2)c2c(OC)cc(OC)c3ccc(=O)oc23)cc(OC)c1OC (configuration not stated)	2µM*	0.9	-5.6%	-11.2%	25.9%
COCCn1c(SCC(=O)Nc2ncc(C)s2)nc2sc3c(c2c1=O)CCC3	2.24µM*	.	.	.	.
O=C(C1CCN(S(=O)(=O)c2cccc3nonc23)CC1)N1CCN(c2cccc(Cl)c2)CC1	.	-33.8	-12.6%	-6.9%	-11.7%
O=C(CSc1nnc(-c2n[nH]c3ccccc23)n1-c1ccccc1)Nc1cccc(Cl)c1	-8.5%	-73.1*	-28.1%	-25.9%	?
Cc1ccc(CCNC(=O)c2cn(C)c3ccc(S(=O)(=O)N4CCC(C)CC4)cc3c2=O)cc1	.	6.7	7.9%	-10.3%	-16.0%
O=C(Nc1ccccc1C(=O)NCc1ccco1)Nc1cccc2ccccc12	11.2µM*	?	-11.9%	?	-14.4%
COC(=O)c1c(C)[nH]c(C(=O)OCC(=O)c2c(N)n(CC(C)C)c(=O)n(C)c2=O)c1C	3.98µM*	-27.0	?	-8.7%	i
Cc1ccc(C(C#N)c2ccc3c(C(F)(F)F)cc(C(F)(F)F)nc3n2)cc1 (configuration not stated)	10µM*	-99.1*	?	-23.7%	?
CC1C(=O)OC(c2ccc(Cl)cc2)C(C)(C)C1=O (configuration not stated)	7.4%	17.5	-5.0%	-12.1%	-15.6%
O=C1/C(=C/c2cccs2)COc2ccccc21	22.0%	15.0	-42.7%	-0.8%	-8.0%
N#Cc1cc(C(=O)c2cc(Br)ccc2O)cn(C2CCCCC2)c1=O	11.2µM*	-39.3	?	.	.
CC(C)(C)OC(=O)NCC(=O)Oc1cc2oc(=O)cc(-c3ccccc3)c2cc1Cl	26.5%	-76.2*	-20.1%	-0.4%	-8.7%
Cc1ccc(Cl)cc1NS(=O)(=O)c1ccc(N2CCCCS2(=O)=O)cc1	.	0.0	11.2µM*	-20.3%	-20.3%
Cn1c(=O)c2c(nc(CN3CCN(Cc4ccccc4)CC3)n2Cc2ccccc2)n(C)c1=O	10.6%	.	.	.	.
CCN(CCCNC(=O)c1cc2c(=O)n(CC)c3ccccc3c2s1)c1ccccc1	.	-22.1	-27.6%	-8.8%	-14.3%
CC(C)C[C@H]1COc2cccc(N3CCOCC3)c2S(=O)(=O)N1	.	-16.0	.	.	.
CC[C@]1(c2cccc(C)c2)C(=O)N(C(=O)OC)N1C(=O)OC	6.2%	83.9	?	?	11.2µM*
CC(C)C[C@@H](CN1CCC[C@@H]1CN1C(=S)NC[C@@H]1Cc1ccc(O)cc1)N1C[C@H](Cc2ccc(O)cc2)N(CC2CCCCC2)C1=S	.	-100.4*	-17.0%	-29.1%	-22.0%
O=C(CCl)N1N=C(c2ccco2)CC1c1ccco1 (configuration not stated)	11.2µM*	-72.1*	-24.5%	-27.1%	?
COc1ccc(Cl)cc1NC(=O)c1noc2c1CCc1ccccc1-2	.	3.1	-32.4%	-12.2%	-15.3%
SMILES	HCV inhibitor	HCMV antiviral	FMDV inh	Vaccinia Venus	VACV mCherry inh
CC(C)COc1ccc(C(=O)Nc2scc(-c3ccc(Cl)cc3Cl)c2C(N)=O)cc1	12.6µM*	?	?	2.8%	-9.6%
O=C(C#Cc1ccccc1)Nc1cccc(F)c1	?	-104.2*	32.8%	?	3.55µM*
CN(C(=O)CSc1nc(C2CCCC2)nc2c1c(=O)n(C)c(=O)n2C)c1ccccc1	.	-36.4	?	-18.3%	?
Cc1nn(-c2ccccc2)c2sc(C(=O)NCCN3CCOCC3)cc12	2.24µM*	82.2	0.2%	-18.5%	-23.9%
COc1ccc(C2CC(=O)c3cc(-c4nc(-c5cccc(Cl)c5)cs4)c(=O)[nH]c3C2)cc1OC (configuration not stated)	.	-10.2	-22.6%	14.5%	-0.4%
CN(C)c1ccc(/C=C(\Cl)c2nc3ccccc3s2)cc1	?	.	10µM*	-14.2%	i
COc1ccc(-n2cnc3cc(C(=O)NCCC4=CCCCC4)ccc32)cc1	.	-16.9	0.0%	-7.8%	-11.0%
COCCn1c(SCC(=O)Nc2ccc(NC(=O)c3ccco3)c(OC)c2)nc2ccccc2c1=O	?	?	.	-23.1%	-26.3%
O=[N+]([O-])c1ccccc1/C=C/c1ccnc2ccccc12	.	.	.	-22.5%	-3.8%
C[C@@H]1[C@H](c2ccccc2)OCCS(=O)(=O)N1Cc1ccc(Cl)cc1	.	.	.	-23.8%	-28.7%
O=C1CCN(Cc2ccccc2)C=C1c1ccc(Br)cc1	10µM*	25.6	0.0%	-20.8%	i
Cc1ccc(C2N=C(Nc3nc4ccccc4o3)NC3=C2C(=O)CC(C)(C)C3)cc1 (configuration not stated)	.	.	.	-8.2%	-14.6%
COc1ccc(NC(=O)C2CCCN(S(=O)(=O)c3ccc4c(c3)CCCC(=O)N4)C2)cc1OC (configuration not stated)	.	-9.6	?	-8.8%	-10.5%
COc1cc2[nH]c(=O)n(Cc3ccc(C(=O)N4CCC(N5CCCCC5)CC4)cc3)c(=O)c2cc1OC	-6.8%	.	-9.2%	-3.8%	-8.8%
CSc1ccccc1C(=O)NCC1Cc2cccc(-c3ncccc3C)c2O1 (configuration not stated)	.	.	-4.7%	-16.3%	i
N#Cc1cccc(-c2nccc(NCc3cccnc3)n2)c1	.	.	-15.9%	.	.
COc1cc(C2c3cc4c(cc3CC3COC(=O)C32)OCO4)cc(OC)c1OC (configuration not stated)	?	0.6	-14.4%	?	-20.5%
CCN(CC)S(=O)(=O)c1cccc(NC(=O)c2ccc(SC)cc2OC)c1	11.2µM*	?	?	-22.9%	?
COCCn1c(SCC(=O)Nc2ccccc2OC)nc2c(oc3ccccc32)c1=O	?	-62.5*	?	.	.
Cc1ccc(C)c(NC(=O)CCCN2C(=O)C(c3ccccc3)Oc3cccnc32)c1 (configuration not stated)	.	-14.6	-9.5%	-5.9%	-5.7%
CCC(Sc1nc2nccnc2c(=O)n1Cc1ccc(OC)cc1)C(=O)NC1CCCCC1 (configuration not stated)	.	-29.3	7.08µM*	-6.5%	-19.9%
Cc1ccc(-c2csc(NC(=O)c3ccc([N+](=O)[O-])o3)n2)cc1	14.1µM*	-26.1	1.1%	?	?
COc1ccc(Cn2cc(CN3[C@@H](c4ccccc4)COc4cc(Br)ccc4S3(=O)=O)nn2)cc1	.	-14.2	.	.	.
CCN(CC)c1nc(-c2cccc(OC)c2O)nc2ccccc12	-25.4%	85.7	?	-13.9%	-22.4%
Cc1cc(N2CCN(C)CC2)nc2ccc(NC(=O)c3ccc4c(c3)OCO4)cc12	10µM*	-21.6	20.5%	?	?
CC1=NN(c2ccccc2)C(=O)C1C(=O)c1ccccc1 (configuration not stated)	-1.7%	3.3	0.0%	-13.0%	-8.2%
O=C(Nc1ccc(NC(=S)NC(=O)C(c2ccccc2)c2ccccc2)cc1)c1ccccc1	?	-65.7*	?	?	?

Screens from PubChem.
